According to the supplement of paper PMC8007513:
Where a name gives a salt, the structure may show the parent alone. ± gives the standard error. The campaign covered roughly 1,300 compounds. About 75 (6%) showed an effect of 50% or more. For the sample, strong results were picked, then their nearest neighbours and some compounds at random.

Tested on: Trichoderma virens ATCC 9645
Experiment: growth yield (OD600) relative to untreated control; higher = less growth inhibition
Details: compound concentration: 100 uM
How it was run: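 Library compounds (100 μM final), with or without a co-applied biocide (200 ng ml^−1), were added to 100 μl aliquots of Trichoderma virens ATCC 9645 spores at 15,000 spores ml^−1 in potato dextrose broth. Cultures were grown at 30 °C in 96-well plates, and OD600 was measured at 40 h and 72 h. Each growth value is a mean of duplicate screens, expressed relative to the control with neither agent.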

Structure (SMILES) | growth yield (40 h) | growth yield (72 h)
CN(C/C=C/C#CC(C)(C)C)Cc1cccc2ccccc12 [Terbinafine] | 2.7 ± 0.16% | 2.52%
CCCCOc1cc(C(=O)OCCN(CC)CC)ccc1N [Benoxinate hydrochloride] | 103 ± 3% | 103 ± 1.1%
CN(C/C=C/c1ccccc1)Cc1cccc2ccccc12 [Naftifine hydrochloride] | 15.6 ± 1.6% | 55.5 ± 4.3%
CN(C)CCOC(=O)COc1ccc(Cl)cc1 [Meclofenoxate hydrochloride] | 95.1 ± 2.1% | 92.1 ± 3.6%
COc1ccc(C(Cl)=C(c2ccc(OC)cc2)c2ccc(OC)cc2)cc1 [Chlorotrianisene] | 101 ± 2.7% | 96.7 ± 1.5%
CC(=O)OC[C@H]1O[C@@H]([S-])[C@H](OC(C)=O)[C@@H](OC(C)=O)[C@@H]1OC(C)=O.CCP(CC)CC.[Au+] [Auranofin] | 25.6 ± 2.1% | 33 ± 2%
CC(=O)Nc1ccc(CC(=O)O)cc1 [Actarit] | 106 ± 5.4% | 102 ± 3.4%
CC(C)NC[C@@H](O)COc1ccc(CC(N)=O)cc1 [(R)-(+)-Atenolol] | 102 ± 4% | 97.8 ± 1.8%
O=C(NCCO[N+](=O)[O-])c1cccnc1 [Nicorandil] | 102.9 ± 0.32% | 102 ± 4.2%
COc1cc([S+](C)[O-])ccc1-c1nc2cccnc2[nH]1 (stereo not drawn) [Sulmazole] | 99.4 ± 2.2% | 98 ± 1.7%
CN(C)CCCSC(=N)N [Dimaprit dihydrochloride] | 102 ± 3.3% | 99.5 ± 3.2%
O=C(O)COC(=O)Cc1ccccc1Nc1c(Cl)cccc1Cl [Aceclofenac] | 94.2 ± 2.1% | 95.02 ± 0.42%
CC(=O)OCC(=O)[C@@]1(O)[C@H](C)C[C@H]2[C@@H]3CCC4=CC(=O)C=C[C@]4(C)[C@@]3(F)[C@@H](O)C[C@@]21C [Dexamethasone acetate] | 102 ± 4% | 103 ± 3.7%
CN(CCOc1ccc(NS(C)(=O)=O)cc1)CCc1ccc(NS(C)(=O)=O)cc1 [Dofetilide] | 100 ± 5.9% | 98.7 ± 4.3%
CN1CCN(CCCN2c3ccccc3Sc3ccc(S(=O)(=O)N(C)C)cc32)CC1 [Thioproperazine dimesylate] | 64.5 ± 11% | 90.7 ± 4.1%
CCCCc1oc2ccccc2c1C(=O)c1cc(I)c(OCCN(CC)CC)c(I)c1 [Amiodarone hydrochloride] | 3.18% | 2.94%
C#C[C@]1(O)CC[C@H]2[C@@H]3[C@H](C)CC4=C(CCC(=O)C4)[C@H]3CC[C@@]21C [Tibolone] | 88.31 ± 0.64% | 90.72 ± 0.1%
CO/N=C(\C(=O)N[C@@H]1C(=O)N2C(C(=O)OC(C)OC(C)=O)=C(COC(N)=O)CS[C@H]12)c1ccco1 (some centres undefined) [Cefuroxime axetil] | 97.05 ± 0.16% | 96.5 ± 1.7%
COc1ccc(-c2ccc3cc(C(=O)O)ccc3c2)cc1C12CC3CC(CC(C3)C1)C2 [Adapalene] | 107 ± 1.9% | 106.6 ± 0.84%
CC(=O)N(CC(O)CO)c1c(I)c(C(=O)NCC(O)CO)c(I)c(C(=O)NCC(O)CO)c1I (stereo not drawn) [Iohexol] | 103 ± 1.3% | 106 ± 1.1%
O=C(O[C@@H]1C[C@@H]2C[C@H]3C[C@H](C1)N2CC3=O)c1c[nH]c2ccccc12 [Dolasetron mesilate] | 106 ± 3.3% | 104 ± 1.9%

Structure (SMILES) | growth yield (40 h) | growth yield (72 h)
CO/N=C(\C(=O)N[C@@H]1C(=O)N2C(C(=O)O)=C(COC(N)=O)CS[C@H]12)c1ccco1 [Cefuroxime sodium salt] | 96.9 ± 2.9% | 89.9 ± 1.1%
O=C(O)[C@H]1/C(=C/CO)O[C@@H]2CC(=O)N21 [Clavulanate potassium salt] | 95.5 ± 2.4% | 87.9 ± 3.4%
O=C(O)CCC(=O)Nc1ccc(S(=O)(=O)Nc2nccs2)cc1 [Succinylsulfathiazole] | 94.7 ± 3.5% | 93.9 ± 2.6%
CC(C)n1c(/C=C/C(O)CC(O)CC(=O)O)c(-c2ccc(F)cc2)c2ccccc21 (stereo not drawn) [Fluvastatin sodium salt] | 1.91 ± 1.3% | 1.78 ± 0.94%
O=C(CCCCC(=O)Nc1c(I)cc(I)c(C(=O)O)c1I)Nc1c(I)cc(I)c(C(=O)O)c1I [Iodipamide] | 103 ± 1.1% | 101.6 ± 0.32%
Cc1cc(=O)oc2cc(O)ccc12 [Hymecromone] | 101 ± 0.32% | 97.01 ± 0.94%
Cc1cccc(N(C)C(=S)Oc2ccc3ccccc3c2)c1 [Tolnaftate] | 0% | 0%
CC[C@@H]([C@H](C)O)n1ncn(-c2ccc(N3CCN(c4ccc(OC[C@@H]5CO[C@@](Cn6cncn6)(c6ccc(F)cc6F)C5)cc4)CC3)cc2)c1=O [Posaconazole] | 8.9 ± 8.9% | 5.77 ± 5.6%
Clc1ccccc1C(c1ccccc1)(c1ccccc1)n1ccnc1 [Clotrimazole] | 2.38 ± 1.8% | 1.89 ± 1.1%
Clc1ccc2c(c1)CCc1cccnc1C2=C1CCNCC1 [Desloratadine] | 106 ± 6.8% | 105 ± 4.8%
CCN1CCC[C@H]1CNC(=O)c1c(OC)ccc(Br)c1OC [Remoxipride Hydrochloride] | 101 ± 1.9% | 101.8 ± 0.94%
CN(C)CCn1nnnc1SCC1=C(C(=O)O)N2C(=O)[C@@H](NC(=O)Cc3csc(N)n3)[C@H]2SC1 [Cefotiam hydrochloride] | 102 ± 1.4% | 102.2 ± 0.73%
COc1cc(C(=O)NCc2ccc(OCCN(C)C)cc2)cc(OC)c1OC [Trimethobenzamide hydrochloride] | 103 ± 2.4% | 97.75 ± 0.21%
CC[C@H](C)C(=O)O[C@H]1C[C@@H](C)C=C2C=C[C@H](C)[C@H](CC[C@@H]3C[C@@H](O)CC(=O)O3)[C@H]21 [Lovastatin] | 94.8 ± 5.2% | 94.5 ± 3.2%
Nc1ncnc2c1ncn2C1OC(COP(=O)(O)O)C(O)C1O (centres undefined) [Adenosine 5'-monophosphate monohydrate] | 106 ± 1.3% | 107 ± 3.6%
Oc1c(I)cc(Cl)c2cccnc12 [Clioquinol] | 18.3 ± 7.8% | 12.9 ± 5.3%
CN1CCN(CCCN2c3ccccc3Sc3ccc(Cl)cc32)CC1 [Prochlorperazine dimaleate] | 31 ± 8.7% | 108 ± 2.4%
CCC1NC(=O)c2cc(S(N)(=O)=O)c(Cl)cc2N1 (centres undefined) [Quinethazone] | 114 ± 1.4% | 107 ± 1.1%
CCOc1ccccc1OCC1CNCCO1 (stereo not drawn) [Viloxazine hydrochloride] | 99.6 ± 1.8% | 96.4 ± 1.4%
Cc1ncc([N+](=O)[O-])n1CC(O)CCl (stereo not drawn) [Ornidazole] | 99.8 ± 2.9% | 103 ± 2.3%
c1ccc2[nH]c(-c3cscn3)nc2c1 [Tiabendazole] | 1.43 ± 1.4% | 1.26 ± 1.3%

Structure (SMILES) | growth yield (40 h) | growth yield (72 h)
CCn1cc(C(=O)O)c(=O)c2cnc(N3CCCC3)nc21 [Piromidic acid] | 90.5 ± 5.7% | 92.1 ± 4%
Oc1c(Cl)cc(Cl)c2cccnc12 [Chloroxine] | 1.27 ± 0.32% | 1.36 ± 0.32%
N=C(N)NCCN1CCCCCCC1 [Guanethidine sulfate] | 99.6 ± 1.1% | 100.79 ± 0.1%
C[C@H](Cc1cc2c(c(C(N)=O)c1)N(CCCO)CC2)NCCOc1ccccc1OCC(F)(F)F [Silodosin] | 105% | 100 ± 2.3%
CC(CN(C)C)C(C)(O)Cc1ccc(Cl)cc1 (stereo not drawn) [Clobutinol hydrochloride] | 105 ± 3.5% | 104 ± 2.5%
O=C(O)C[C@H](O)C[C@H](O)/C=C/c1c(C2CC2)nc2ccccc2c1-c1ccc(F)cc1 [Pitavastatin calcium] | 4.13% | 2.94%
CCCCOC(=O)c1ccc(N)cc1 [Butamben] | 66.9 ± 1.8% | 73 ± 2.5%
Cc1cc(C2CCCCC2)n(O)c(=O)c1 [Ciclopirox ethanolamine] | 1.27 ± 1.3% | 1.15 ± 1.1%
CCOC(=O)C1=C(COCCN)NC(C)=C(C(=O)OC)C1c1ccccc1Cl (stereo not drawn) [Amlodipine] | 105 ± 12% | 113 ± 11%
CO[C@@H]1[C@@H](OC(N)=O)[C@@H](O)[C@H](Oc2ccc3c(O)c(NC(=O)c4ccc(O)c(CC=C(C)C)c4)c(=O)oc3c2C)OC1(C)C [Novobiocin sodium salt] | 92 ± 1.8% | 115 ± 4.7%
CC(C)NCC(O)c1cc(O)cc(O)c1 (centres undefined) [Metaproterenol sulfate, orciprenaline sulfate] | 99.1 ± 1.6% | 99.95 ± 0.1%
N[C@@H](C(=O)N[C@@H]1C(=O)N2C(C(=O)O)=C(Cl)CS[C@H]12)c1ccccc1 [Cefaclor hydrate] | 96.1 ± 4.6% | 96.9 ± 4.2%
CCCN(CCC)CCc1cccc2c1CC(=O)N2 [Ropinirole hydrochloride] | 99.43 ± 0.64% | 103 ± 1.1%
CN(Cc1ccc(C(C)(C)C)cc1)Cc1cccc2ccccc12 [Butenafine Hydrochloride] | 2.06 ± 1.4% | 1.99 ± 1.1%
CC(C)(C)NC[C@H](O)COc1ccccc1C1CCCC1 [Penbutolol sulfate] | 109 ± 6.2% | 110 ± 5.1%
O=C1c2cccc3c2[C@H](CCC3)CN1[C@@H]1CN2CCC1CC2 [Palonosetron hydrochloride] | 103 ± 6% | 99 ± 4.2%
CCOC(=O)C1=C(C)NC(C)=C(C(=O)OC)C1c1cccc(Cl)c1Cl (stereo not drawn) [Felodipine] | 92.8% | 94.2%
CCCCNc1ccc(C(=O)OCCOCCOCCOCCOCCOCCOCCOCCOCCOC)cc1 [Benzonatate] | 92.1 ± 2.5% | 89.1 ± 2.1%
C=CC[N@@+]12CC[C@@]34c5ccccc5N5/C=C6/[C@H]7C[C@H]8[C@@]9(CC[N@@+]8(CC=C)C/C7=C/CO)c7ccccc7N(/C=C(/[C@@H](C[C@@H]31)/C(=C\CO)C2)[C@H]54)[C@@H]69 [Alcuronium chloride] | 66.1 ± 7.6% | 65.8 ± 5.3%
CC(C)(O/N=C(\C(=O)N[C@@H]1C(=O)N2C(C(=O)[O-])=C(C[n+]3ccccc3)CS[C@H]12)c1csc(N)n1)C(=O)O [Ceftazidime pentahydrate] | 102% | 102 ± 1.1%
